Broadly, the AC50 is the concentration giving half of the maximal activity seen.

Several values for one entry are separate records, joined by “and”; a condition that tells them apart may be missing. Equal values may be shown once. Records with an inconclusive call do not appear. Where a structure was tested more than once in an assay, its records may differ in their call. Activity calls are given as the source filed them. How the source made its calls: active means hit-call score of the fitted dose curve at least 0.9, where 1 is the maximum; inconclusive means response in the unintended direction; inactive means score below 0.9.

This note sets out measurements from PubChem BioAssay (EPA / NIEHS).

Sequence of Retinoic acid receptor RXR-alpha (Homo sapiens) (P19793 whole entry, looked up, the tested form may be a part): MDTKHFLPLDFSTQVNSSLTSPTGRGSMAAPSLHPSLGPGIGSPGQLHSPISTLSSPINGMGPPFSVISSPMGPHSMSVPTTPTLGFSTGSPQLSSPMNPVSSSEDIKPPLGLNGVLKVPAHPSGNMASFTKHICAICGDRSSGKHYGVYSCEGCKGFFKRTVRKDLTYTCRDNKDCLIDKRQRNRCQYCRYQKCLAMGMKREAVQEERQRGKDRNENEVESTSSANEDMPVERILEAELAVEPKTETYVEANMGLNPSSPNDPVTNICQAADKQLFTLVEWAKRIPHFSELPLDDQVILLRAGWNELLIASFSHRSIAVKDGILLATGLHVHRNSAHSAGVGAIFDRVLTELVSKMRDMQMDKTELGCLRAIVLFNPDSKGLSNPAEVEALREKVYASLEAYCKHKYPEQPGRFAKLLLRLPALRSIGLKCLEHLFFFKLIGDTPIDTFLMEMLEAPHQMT

This assay concerns the target Retinoic acid receptor RXR-alpha (Homo sapiens) (UniProt P19793). Kind of assay: OT_NURR1_NURR1RXRa_0480: Odyssey Thera (OT) 8-hour HEK293T Protein Complementation Assay for Nurr1/retinoid X receptor (RXR) (AID 2283385). Here is the method: OT_NURR1_NURR1RXRa_0480 is a cell-based assay that uses HEK293T, a human kidney cell line, with measurements taken at 8 hours after chemical dosing in a 384-well plate.OT_NURR1_NURR1RXRa_0480 is one of one assay component(s) measured or calculated from the OT_NURR1_NURR1RXRa_0480 assay. It is designed to make measurements of protein fragment complementation, a form of binding reporter, as detected with fluorescence intensity signals by Protein-fragment Complementation technology.Data from the assay component OT_NURR1_NURR1RXRa_0480 was analyzed into 1 assay endpoint. This assay endpoint, OT_NURR1_NURR1RXRa_0480, was analyzed in the positive analysis fitting direction relative to DMSO as the negative control and baseline of activity. Using a type of binding reporter, measures of receptor for gain-of-signal activity can be used to understand the binding at the pathway-level as they relate to the gene RXRA. Furthermore, this assay endpoint can be referred to as a primary readout, because the performed assay has only produced 1 assay endpoint. To generalize the intended target to other relatable targets, this assay endpoint is annotated to the nuclear receptor intended target family, where the subfamily is non-steroidal.
Protein-fragment complementation assay, or PCA, is a method for the identification and quantification of protein-protein interactions. In the PCA, the proteins of interest ("bait" and "prey") are each covalently linked to fragments of a third protein (e.g. DHFR, which acts as a "reporter"). Interaction between the bait and the prey proteins brings the fragments of the reporter protein in close proximity to allow them to form a functional reporter protein whose activity can be measured.
With `O=C(Nc1ccc([N+](=O)[O-])cc1Cl)c1cc(Cl)ccc1O`, the compound was classed as inactive and the AC50 is 1.19 µM (active).

As for `CCCCCCC(C)OC(=O)COc1nc(F)c(Cl)c(N)c1Cl` (stereo not given), the AC50 was 79.2 µM (active) and the call was inactive.

In the case of `C=CCOC(Cn1ccnc1)c1ccc(Cl)cc1Cl` (stereo not given), the AC50 was 58.3 µM (active) and 85.7 µM (active).

On to `CCC(C)OC(=O)N1CCCCC1CCO` (stereo not given), for which the compound was called inactive.

Regarding `CCCCC(CC)CN1C(=O)C2C3C=CC(C3)C2C1=O` (stereo not given), the call was inactive.

In the case of `CC(=O)[C@H]1CC[C@H]2[C@@H]3CCC4=CC(=O)CC[C@]4(C)[C@H]3CC[C@]12C`, the compound was classed as inactive.

`CCCCOC(=O)[C@@H](C)Oc1ccc(Oc2ccc(C(F)(F)F)cn2)cc1`: the compound was classed as inactive.

Take `CCOC(=O)c1ccc(O)cc1`: the compound was called inactive.

Consider `COCCO`, for which the outcome was inactive.

`CCCCC(CC)COC(=O)c1ccccc1C(=O)O` (stereo not given): the compound was called inactive.

For `CCCN(CCC)C(=O)SCC`, the compound was called inactive.

Turning to `O=C(c1ccccc1)C1CCCCC1`, the compound was called inactive.

Take `CN(C)C(=O)Nc1ccc(Cl)c(Cl)c1`: the compound was called inactive.

Take `CCOC(=O)NCCOc1ccc(Oc2ccccc2)cc1`: the compound was classed as inactive and the AC50 was 2.34 µM (active).

As for `S=C([S-])NCCNC(=S)[S-].[Mn+2]`, the compound was called inactive.

With `CCOC(=O)C(C)Oc1ccc(Oc2nc3ccc(Cl)cc3o2)cc1` (stereo not given), the outcome was inactive and the concentration at half-maximal activity (AC50) is 78.9 µM (active).

On to `COC(=O)CSc1cc(N=c2sc(=O)n3n2CCCC3)c(F)cc1Cl`, for which the outcome was inactive.

`CCCCOCCOCCOCc1cc2c(cc1CCC)OCO2`: the call was inactive.

Turning to `C[C@]12C[C@H](O)[C@H]3[C@@H](CCC4=CC(=O)CC[C@@]43C)[C@@H]1CC[C@@H]2C(=O)CO`, the compound was called inactive.

In the case of `CC(C)(C)[C@@H](O)[C@@H](Cc1ccc(Cl)cc1)n1cncn1`, the call was inactive.

As for `COC(=O)c1ccccc1C(=O)O`, the call was inactive.

`CC(=O)S[C@@H]1CC2=CC(=O)CC[C@]2(C)[C@H]2CC[C@@]3(C)[C@@H](CC[C@@]34CCC(=O)O4)[C@H]12`: the call was inactive.

Take `CC(C)(c1ccc(O)cc1)c1ccc(O)cc1`: the result was inactive.

Turning to `C#CCOC(=O)[C@@H](C)Oc1ccc(Oc2ncc(Cl)cc2F)cc1`, the result was inactive.

For the compound `O=C(c1ccc(O)cc1O)c1ccc(O)cc1O`, the result was inactive.

Take `CCN(Cc1c(F)cccc1Cl)c1c([N+](=O)[O-])cc(C(F)(F)F)cc1[N+](=O)[O-]`: the compound was classed as inactive.

In the case of `CCOC(=O)C(C)Oc1ccc(Oc2cnc3cc(Cl)ccc3n2)cc1` (stereo not given), the call was inactive.

Consider `C[C@]12CC[C@@H]3c4ccc(O)cc4C[C@@H](CCCCCCCCCS(=O)CCCC(F)(F)C(F)(F)F)[C@H]3[C@@H]1CC[C@@H]2O` (stereo not given in full), for which the result was inactive.

Turning to `c1ccc(Nc2ccccc2)cc1`, the half-maximal activity concentration (AC50) is 50 µM (active).

For the compound `S=C(S)NCCNC(=S)S.[Mn+2].[S-]C([S-])=NCCN=C([S-])[S-].[Zn+2]`, the result was inactive.

Regarding `C#C[C@]1(O)CC[C@H]2[C@@H]3CCC4=CC(=O)CC[C@@H]4[C@H]3CC[C@@]21CC`, the compound was classed as inactive.

With `O=C(O)c1ccccc1`, the outcome was inactive.

Regarding `CCNc1nc(N)nc(Cl)n1`, the compound was classed as inactive.

As to `CSC(=O)c1cccc2nnsc12`, the call was inactive.

Turning to `Cc1nn(C)c(Oc2ccccc2)c1C=NOCc1ccc(C(=O)OC(C)(C)C)cc1`, the concentration at half-maximal activity (AC50) was 11.3 µM (active) and the result was inactive.
